Screening results (PubChem BioAssay)
Dicer inh: inhibitors of Dicer pre-microRNA processing, primary screen, biochemical, cat-ELCCA, chemiluminescence | cat-ELCCA pre-miR-21 Dicer processing; active compounds read high | Endoribonuclease Dicer (Homo sapiens), Q9UPY3 | z-score at 25 µM | AID 1347074, 2019 | actives 6% (n = 47,000); in the data active = z-score above about 3, passing the limit was not always enough;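 also: higher signal means more uncleaved substrate so more Dicer inhibition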
Numbers stand for hits; n = inactive. The full list was thinned out, with hits kept by preference.

SMILES	Dicer inh
OC(CNCc1ccco1)COc1ccccc1 (stereo unspecified)	n
NCCCC(=O)N1c2ccccc2Sc2ccccc21	5.5
Cc1ccc(CNC(=S)N(C)C)cc1	n
O=C(CS(=O)(=O)c1ccc(C(F)(F)F)cn1)N/N=C\c1ccc(Cl)cc1	n
CCc1ccc(C2C(C#N)=C(N)Oc3n[nH]c(-c4ccccc4)c32)cc1 (stereo unspecified)	n
CC(C)Cc1ccc(C(=O)/C=C/N(C)C)cc1	n
O=C(CSc1nnc2ccccn12)Nc1ccc(-c2nc3ccccc3s2)cc1	3.5
CCOc1ccc(-c2nc(C#N)c(N3CC(C)OC(C)C3)o2)cc1 (stereo unspecified)	n
Cn1nc(C(F)(F)F)c(-c2cccc(C(F)(F)F)c2)c1NC(=O)c1ccccc1	n
Cc1ccc2c(c1)c1c(n2CC(O)CNCc2ccccc2)C(=O)CCC1 (stereo unspecified)	n
COc1ccc2c(c1)CCC/C2=N\N=C(/N)SC	n
O=C(O)CSCC(=O)NCc1csc2ccc(Cl)cc12	n
O=C1Nc2ccc(S(=O)(=O)Nc3ccccc3O)c3cccc1c23	8
CCOC(=O)c1cc2cc([N+](=O)[O-])ccc2[nH]1	n
Cc1ccc2nc(NC3=NCN(Cc4ccc5c(c4)OCO5)CN3)nc(C)c2c1	n
CCOC(=O)N/N=C(\C)c1ccc(C#N)cc1	n
Cn1c(Oc2ccc(Br)cc2)nc2c1c(=O)n(Cc1ccc(Br)cc1)c(=O)n2C	n
Cc1ccc(S(=O)(=O)n2c(=O)sc3ccccc32)cc1	n
COc1ccc(C(=O)C[n+]2cc(-c3ccccc3)n3c2CCCCC3)cc1OC	n
COc1ccc(Br)cc1CNc1cc(C)cc(C)c1	3.6
C=CCN1C(=O)C2(/C(=C(/O)c3ccc(C)c(F)c3)C(=O)C(=O)N2CCN(C)C)c2ccccc21 (stereo unspecified)	n
CCOC(=O)C(C(=O)NCC1CCCO1)C1CCCCC1 (stereo unspecified)	4
O=C(O)c1cccc(N2C(=O)C3C4C=CC(CC4)C3C2=O)c1 (stereo unspecified)	n
CCOC(=O)c1c(/C=C2\C(=O)Nc3ccccc32)c(C)n(Cc2cccs2)c1C	n
COc1ccc(CCn2cnc3cc(C(F)(F)F)ccc32)cc1OC	n
SMILES	Dicer inh
CC(=O)NC1CCN(C(=S)Nc2cc(Cl)ccc2Cl)CC1	n
O=C(NCc1csc2ccccc12)C1CC1	n
CC1CN(c2nc3ccccc3nc2SCC(=O)NCC2CCCO2)CC(C)O1 (stereo unspecified)	n
Cc1c(S(=O)(=O)c2ccc(Cl)cc2)csc1C(=O)Nc1ccc2c(c1)C(=O)OC2	n
CCOC(=O)c1[nH]c(C)c(C(C)=O)c1C	n
CC(=O)c1cc2cc(Cl)cc(Cl)c2o1	n
Cc1onc(-c2c(Cl)cccc2Cl)c1NC(=O)N(C)c1ccc(Cl)cc1	n
COc1ccccc1Oc1nc2c(c(=O)n(Cc3ccc(Cl)c(Cl)c3)c(=O)n2C)n1C	n
COc1ccc(-c2nc(-c3ccc(C)cc3)no2)cc1OC	n
CCCCn1c2ccccc2c2ccccc21	n
CN(C)C(=S)SCC(=O)c1ccc(Cl)cc1	4.88
Cc1ccc(-c2noc(CSc3nnc(C)n3-c3ccccc3)n2)cc1	n
O=C(Nc1nc2ccsc2c(=O)s1)c1ccco1	n
COc1ccc(C2C3CCc4ccccc4C3=NN2C(=O)CSc2nnc(-c3ccncc3)o2)cc1 (stereo unspecified)	n
O=C(/C=C(/CC(=O)c1ccc([N+](=O)[O-])cc1)c1ccccc1)c1ccccc1	n
CS(=O)(=O)c1scc(-c2ccccc2)c1C#N	n
COc1ccccc1-c1cc(C(=O)O)c2ccccc2n1	n
Cn1nc(-c2ccc(Cl)cc2)cc1NS(=O)(=O)c1ccc(F)cc1	n
O=C(O)CSc1c(Cl)cc(Cl)cc1Cl	n
COc1ccccc1Nc1nc(C)cs1	n
N#CC(=C1SCCS1)c1ccc(Cl)cc1	4.7
CO[C@H]1C[C@H](O[C@H]2[C@H](C)[C@@H](O[C@@H]3O[C@H](C)C[C@H](N(C)C)[C@H]3OC(C)=O)[C@@H](C)C[C@@]3(CO3)C(=O)[C@H](C)[C@@H](OC(C)=O)[C@@H](C)[C@@H](C)OC(=O)[C@@H]2C)O[C@@H](C)[C@@H]1OC(C)=O	n
c1ccc2oc(CCCc3nc4ccccc4o3)nc2c1	5.5
O=C1CC(c2ccco2)CC2=C1C(c1ccco1)Nc1ccccc1N2 (stereo unspecified)	n
CC(Oc1ccc(Cl)cc1Cl)C(=O)NNC(=S)Nc1ccccc1 (stereo unspecified)	n
O=C1CC(c2ccc(F)cc2)c2c(n[nH]c2-c2ccccc2)N1 (stereo unspecified)	n
O=C(CCn1nnc(-c2cccc(Cl)c2Cl)n1)NNC(=S)Nc1ccc(Cl)c(Cl)c1	9.44
